Assay outcomes from PubChem BioAssay.
ALDH1A1 block: blocks purified human ALDH1A1 activity. 220,000 tested, 7.3% active. Potency, µM (titrated, usually from 75.3 µM), most hits filed as inhibitors. P00352. AID 1030. Purified ALDH1A1, NADH fluorescence, propionaldehyde substrate
IMPase Li inh: membrane-permeable IMPase blocker, potentiated with lithium; CHO-M1 cells, IP1 TR-FRET (IP-One), carbachol + lithium; Potency, µM (series often up to 59.4 µM), hits mostly inhibitors; 210,000 tested, 0.35% active; active = well fitted curve in the direction sought with a large enough effect; inconclusive = small, poorly fitted or top-dose-only effect, or another doubt; inactive = no such curve, though single readings can be large; an effect the other way counts as inactive or inconclusive;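 note: IP1 builds up when IMPase is blocked and the TR-FRET signal falls; nearly all actives have a fitted effect of over 50% in size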
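Lithium-sensitised IP1 accumulation assay; M1-expressing CHO cells treated 30 min at 37C with compound. Competitive antibody detection by time-resolved FRET followed a 10 min room-temperature lysis step.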
IMPase cell inh: membrane-permeable compound that blocks inositol monophosphatase. CHO-M1 cells, IP1 accumulation, HTRF TR-FRET ratio. 120,000 tested, under 10 active. inhibition (IP1 accumulation), % at 46.1 µM. P97697; active = well fitted curve in the direction sought with a large enough effect in the signal ratio, not every such curve was filed as active; inconclusive = small, poorly fitted or top-dose-only effect, or a change in a side signal; inactive = no such curve, though single readings can be large or run the other way; the % refers to the signal ratio;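 note: cells stimulated with carbachol in lithium chloride buffer; higher means more IMPase inhibition seen as more IP1 and lower FRET ratio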
Target sequence (P97697 whole entry, looked up): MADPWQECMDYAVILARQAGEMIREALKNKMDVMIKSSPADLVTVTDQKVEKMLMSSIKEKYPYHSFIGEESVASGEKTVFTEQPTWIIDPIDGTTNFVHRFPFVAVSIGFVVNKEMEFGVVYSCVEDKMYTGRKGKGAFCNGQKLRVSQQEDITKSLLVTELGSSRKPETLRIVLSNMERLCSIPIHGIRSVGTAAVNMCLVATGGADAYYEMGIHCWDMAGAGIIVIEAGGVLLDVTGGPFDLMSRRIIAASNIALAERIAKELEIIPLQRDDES
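Carbachol-driven Gq signalling in CHO-M1 cells (2000/well) generates IP1. Compounds that block IMPase raise IP1 and so reduce the FRET signal from Eu-anti-IP1 and d2-IP1 after a 10 min room-temperature lysis.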
PNC inhibitor: perinucleolar compartment assembly inhibition | 140,000 tested, 3.1% active | activity change (PNC), negative = inhibition, % at 10 µM | PC3M PTB-GFP, PNC prevalence imaging, 16 h; hits give low values;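 active = readout at or below -70, meaning at least 70% loss of cells showing the perinucleolar compartment, a nuclear body marking cancer cells; inconclusive = readout between -30 and a set limit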
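Read-out is percentage of cells bearing a perinucleolar compartment, from automated 20x imaging of fixed, Hoechst-stained PC3M PTB-GFP cells. Cells were seeded 4 h, then exposed 16 h to compound (23 nl of library stock) in duplicate plates.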
NPSR antagonist: blocks cAMP signaling of the human neuropeptide S receptor. Potency, µM (highest dose often 38.3 µM), actives largely listed as inhibitors. Q6W5P4. CHO-NPSR cells, cAMP TR-FRET, antagonist mode. 220,000 tested, 1% active; active = well fitted curve in the direction sought with a large enough effect; inconclusive = small, poorly fitted or top-dose-only effect, or another doubt; inactive = no such curve, though single readings can be large; an effect the other way counts as inactive or inconclusive; note: nearly all actives have a fitted effect of over 50% in size
Target sequence (Q6W5P4 whole entry, looked up): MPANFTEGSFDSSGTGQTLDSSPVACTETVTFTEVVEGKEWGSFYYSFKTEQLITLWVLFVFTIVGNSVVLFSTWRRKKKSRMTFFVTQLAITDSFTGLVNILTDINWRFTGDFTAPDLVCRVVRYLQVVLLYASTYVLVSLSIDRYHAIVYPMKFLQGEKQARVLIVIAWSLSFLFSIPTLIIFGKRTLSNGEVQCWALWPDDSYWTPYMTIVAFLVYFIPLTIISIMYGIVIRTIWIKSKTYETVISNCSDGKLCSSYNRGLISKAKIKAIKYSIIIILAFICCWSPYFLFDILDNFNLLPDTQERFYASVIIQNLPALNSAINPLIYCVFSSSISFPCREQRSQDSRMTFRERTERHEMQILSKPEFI
HPGD inh: HPGD (human) dehydrogenase inhibition; purified HPGD, NADH fluorescence kinetic, PGE2 substrate; 150,000 tested, 4.3% active; P15428; AID 894; Potency, µM, most hits filed as inhibitors
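NADH formation kinetics: reaction with 30 uM PGE2 and 1 mM NAD+ (final), 20 nM enzyme, Tris-HCl pH 8 with Tween 20, after 15 min compound preincubation at room temperature. Fluorescence change, last versus first of five reads.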
Each line names hits and unclear results; the compound was inactive in the other large screens; ! = not active in a repeat. Most compounds without a hit are left out; they make up all but 11% or so of the library. Unless noted, calls come from the whole dose curve; as a rule, active = well fitted inhibition curve with a large enough effect (not every such curve was filed as active); inconclusive = small, poorly fitted or top-dose-only effect, or another doubt; inactive = no such curve, though single readings can be large or run the other way.

O=C(Cn1cc(SCc2cccc(Cl)c2)c2ccccc21)N1CCOCC1	ALDH1A1 block 7.5µM
CCCCN(CC)C(=O)c1cccc(Cl)c1	ALDH1A1 block inconclusive, HPGD inh inconclusive
CC(=O)Nc1cc(-n2cnnn2)ccc1C	none (no result: IMPase cell inh, PNC inhibitor, HPGD inh)
Cc1ccc(NS(=O)(=O)c2ccc(CCC(=O)N3CCCC3)cc2)cc1	ALDH1A1 block inconclusive (no result: IMPase cell inh, PNC inhibitor, HPGD inh)
CCOC(=O)Cc1nnn(CC(=O)OCC)n1	none
COc1ccc(-c2[nH]ncc2CN(C)C(C)c2ccncn2)c(F)c1 (stereo not given)	ALDH1A1 block inconclusive (no result: IMPase Li inh, IMPase cell inh, PNC inhibitor, HPGD inh)
Cc1ccc(NC2=Nc3ccccc3CC2)cc1	HPGD inh 32µM
O=C(NC(=O)N1CCN(c2ccc(F)cc2)CC1)c1ccccc1	PNC inhibitor inconclusive
COc1cc(/C=C/C(=O)c2cccc([N+](=O)[O-])c2)cc(OC)c1OC	ALDH1A1 block 25µM (no result: IMPase cell inh)
COc1ccc(S(=O)(=O)Nc2ccccn2)c(C)c1C	ALDH1A1 block 25µM, IMPase cell inh inconclusive, PNC inhibitor inconclusive
O=C(Cn1c(=O)n(Cc2ccco2)c(=O)c2c3c(sc21)CCCCC3)c1ccccc1	ALDH1A1 block inconclusive, NPSR antagonist inconclusive
CCCC/C=C/C(NC(=O)CCc1ccccc1)c1ccccc1 (stereo not given)	PNC inhibitor -119 (no result: IMPase cell inh)
CCCCN1C(=O)/C(=C2\SC(N3CCCCC3)=NC2=O)c2ccccc21	ALDH1A1 block 10µM, NPSR antagonist inconclusive, HPGD inh 22µM
Cc1cc(=O)oc2ccc(OCC(=O)N3CCc4ccccc43)cc12	ALDH1A1 block 16µM
COc1ccc(OCC(=O)NC(=S)Nc2ccc(S(=O)(=O)Nc3cc(OC)nc(OC)n3)cc2)cc1	ALDH1A1 block inconclusive (no result: IMPase cell inh)
O=C(NCCNC(=O)C(c1ccccc1)c1ccccc1)c1ccco1	ALDH1A1 block 40µM, PNC inhibitor inconclusive
COc1cccc(-c2nc(N3CCN(C)CC3)c3ccccc3n2)c1O	none (no result: ALDH1A1 block, IMPase Li inh, IMPase cell inh, PNC inhibitor, HPGD inh)
O=c1c(-c2ccco2)[n+]([O-])c2ccccc2n1OCc1ccccc1F	ALDH1A1 block inconclusive
CN(C)S(=O)(=O)c1ccc(Cl)c(NC(=O)CSc2nc3c(cc2C#N)C(=O)CC(C)(C)C3)c1	ALDH1A1 block inconclusive, PNC inhibitor -109 (no result: IMPase cell inh)
O=C(/C=C/c1ccc(O)cc1)c1ccc(NC2=C(N3CCCCC3)C(=O)c3ccccc3C2=O)cc1	ALDH1A1 block 8.9µM, NPSR antagonist inconclusive
CCCCOc1ccc(-c2nc(-c3cccnc3)no2)cc1	PNC inhibitor inconclusive
CC(C)(C)c1cnnn1-c1ccc(/C=N/Nc2ccc([N+](=O)[O-])cc2)cc1	ALDH1A1 block inconclusive, NPSR antagonist inconclusive
COc1ccc(-c2[nH]c(-c3ccc(Cl)cc3)nc2SCC(=O)Nc2nccs2)cc1	none (no result: IMPase cell inh)
O=C(CN1N=C(c2ccc(Cl)cc2)CCC1=O)NCc1cccs1	none (no result: IMPase cell inh, PNC inhibitor, HPGD inh)
CCCC(=O)Nc1ccc(-c2nc3cc(C)c(C)cc3o2)c(O)c1	ALDH1A1 block inconclusive, IMPase cell inh inconclusive, NPSR antagonist inconclusive, HPGD inh inconclusive
O=C(NN=C1CCCCCCC1)c1ccc(F)cc1	none (no result: IMPase cell inh, PNC inhibitor, HPGD inh)
CCCCOc1ccccc1NC(=O)c1ccc(=O)[nH]c1	PNC inhibitor inconclusive
COc1ccc(S(=O)(=O)/N=C2/NC(=O)/C(=C\c3ccco3)S2)cc1	ALDH1A1 block 18µM, HPGD inh 28µM (no result: IMPase cell inh)
CCOC(=O)C1CCN(c2c(NCc3ccc(C(=O)Nc4ccc(C)cc4)cc3)c(=O)c2=O)CC1	none (no result: ALDH1A1 block, IMPase Li inh, IMPase cell inh, PNC inhibitor, HPGD inh)
Cc1ccc(CNC(=O)COC(=O)CSc2ccc(Br)cc2C)cc1	ALDH1A1 block inconclusive, PNC inhibitor inconclusive, HPGD inh inconclusive
O=c1[nH]c(C2CCCN(S(=O)(=O)c3ccccc3)C2)nc2c1nnn2Cc1ccccc1F (stereo not given)	ALDH1A1 block inconclusive, HPGD inh 13µM
C1CNCCN1	none (no result: IMPase cell inh, PNC inhibitor, NPSR antagonist)
CCCC(C(=O)O)N1C(=O)/C(=C2\C(=O)N(C)c3ccccc32)SC1=S (stereo not given)	HPGD inh 25µM
Cc1ccc(/C=C/C(=O)NCc2ccc(S(N)(=O)=O)cc2)o1	ALDH1A1 block 1.78µM (no result: IMPase cell inh, PNC inhibitor, HPGD inh)
Cc1ccc(NC(CNS(=O)(=O)c2ccc(Cl)cc2)c2ccccc2)cc1 (stereo not given)	NPSR antagonist inconclusive
Cc1ccc(S(=O)(=O)NCCCCCC(=O)Nc2c(C)n(C)n(-c3ccccc3)c2=O)cc1	ALDH1A1 block 13µM (no result: IMPase cell inh, PNC inhibitor, HPGD inh)
CN(C)c1nc(SCC(=O)Nc2ccccc2)nc(N2CCOCC2)n1	ALDH1A1 block 25µM (no result: IMPase cell inh, PNC inhibitor, HPGD inh)
COc1ccc(C2C(C(=O)c3sc(C)nc3C)=C(O)C(=O)N2CCN(C)C)cc1OC (stereo not given)	ALDH1A1 block inconclusive, PNC inhibitor -122
COc1ccc(CCN(C)C(=O)N2CCOCC2)cc1OC	none
Cc1ccc(SCc2ccc(C(=O)N3CCCCC3)cc2)cc1	ALDH1A1 block 3.98µM (no result: IMPase cell inh, PNC inhibitor, HPGD inh)
COc1cc(/C=C/C(=O)c2ccc(C)c([N+](=O)[O-])c2)cc(OC)c1O	none
CCOc1ccc(N2C(=O)CC(SCC(=O)O)C2=O)cc1 (stereo not given)	ALDH1A1 block inconclusive (no result: IMPase cell inh, PNC inhibitor, HPGD inh)
CCc1cc(C(=O)NNC(=S)Nc2cccc(C)c2)cs1	ALDH1A1 block inconclusive, PNC inhibitor inconclusive
CCOC(=O)c1nc(Nc2ccc(C(=O)OCC(C)C)cc2)c2ccccc2n1	none (no result: ALDH1A1 block, IMPase Li inh, PNC inhibitor, NPSR antagonist, HPGD inh)
O=C(COc1ccc(S(=O)(=O)N2CCCCC2)cc1)NCC1CCCO1 (stereo not given)	ALDH1A1 block inconclusive (no result: IMPase cell inh, PNC inhibitor, HPGD inh)
CCOC(=O)c1nn(-c2cccc(C)c2)c2nc(-c3ccccc3)c(C#N)c(=O)n12	ALDH1A1 block inconclusive, IMPase Li inh 4µM, IMPase cell inh inconclusive, PNC inhibitor -117, HPGD inh inconclusive
CCN(CC)C(=O)c1ccc(C(=O)c2ccccc2)cc1	ALDH1A1 block inconclusive, HPGD inh 1µM
CCCCn1c(SCc2nc3ccccc3s2)nc2cc(S(N)(=O)=O)ccc21	none
CCCCCCNC(=O)Nc1ccccc1	ALDH1A1 block inconclusive
COc1ccc(N2C(=O)CCC(C(=O)Nc3cccc(C)n3)C2c2ccc(OC)c(OC)c2)cc1 (stereo not given)	ALDH1A1 block 22µM, NPSR antagonist inconclusive
O=C(/C=C/c1ccncc1)c1ccc2c(c1)OCCO2	ALDH1A1 block 0.89µM (no result: IMPase cell inh, PNC inhibitor, HPGD inh)
COc1ccc(C=NCCCN2CCOCC2)cc1	ALDH1A1 block 20µM
Cc1ccc(S(=O)(=O)/N=C/c2ccc(N(C)C)cc2)cc1	ALDH1A1 block 13µM (no result: IMPase cell inh)
COc1ccc(C(=O)CSC#N)cc1OC	ALDH1A1 block 1.26µM (no result: IMPase cell inh, PNC inhibitor, HPGD inh)
Cc1ccc(C2CN(C)C3(C(=O)Nc4ccccc43)C23COc2ccccc2C3=O)cc1 (stereo not given)	NPSR antagonist inconclusive
CCCn1nc(C(=O)OCC(=O)c2ccc3c(c2)NC(=O)CO3)c2ccccc2c1=O	none
CC(Cc1ccccc1)NC(=O)CSc1nc2nc3c(cc2c(=O)n1-c1ccccc1)COC(C)(C)C3 (stereo not given)	ALDH1A1 block 1.58µM
CC(C)(C)C1CCC(=NNc2ncc(C(F)(F)F)cc2Cl)CC1 (stereo not given)	ALDH1A1 block inconclusive
O=C(NCCC1=CCCCC1)c1coc(=O)c(Br)c1	ALDH1A1 block inconclusive, IMPase Li inh 28µM
Cc1ccc(S(=O)(=O)N(CC2CO2)c2ccccc2[N+](=O)[O-])cc1 (stereo not given)	none (no result: IMPase cell inh, PNC inhibitor, HPGD inh)
CCN(CC)C(=O)c1ccc(C)c(Br)c1	HPGD inh 18µM
